# Assay results taken from PubChem BioAssay (EPA / NIEHS).
# Inconclusive results are not listed. Where a structure was tested more than once in an assay, its records may differ in their call. Active and inactive are the calls of the source. How the source made its calls, unless noted: active means hit-call score of the fitted dose curve at least 0.9, where 1 is the maximum; inactive means score below 0.9.
# Key:
# [1] = CCTE_Mundy_HCI_hNP1_Pro_ResponderAvgInten: CCTE's Proliferation Assay in human neuroprogenitor cells, Mundy Lab (AID 2284224; active means hit-call score of the fitted dose curve at least 0.9, where 1 is the maximum)
# Outline: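 Proliferation was scored as BrdU labelling intensity in human neural progenitors derived from WA09 embryonic cells, measured 26.25 hours after chemical dosing. Activity was fitted relative to DMSO.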
# [2] = BSK_BT_PBMCCytotoxicity: PBMC Cytotoxicity Assessment in the BioMAP Diversity Plus: BT Assay (AID 2284225); conditions: primary human B cells with PBMC;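 further: PBMC viability measured by Alamar Blue dye reduction fluorescence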
# Outline: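 Viability by Alamar Blue reduction (6 h, ex/em 546/580 nm) after 90 h culture of SEB/TSST-1-activated PBMC (20 ng/mL each) given compound 1 h before activation. DMSO served as baseline for curve fitting.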
# [3] = read-out: Secreted IgG (sIgG), gene 3500; test: BSK_BT_sIgG: BioMAP Diversity Plus: BT Assay for Secreted IgG (sIgG) Biomarker Activity (AID 2284226); conditions: primary human B cells with PBMC
# Outline: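 ELISA quantitation of secreted IgG from human B cells co-cultured with PBMC, sampled 24 h post-dosing. Values fitted relative to DMSO vehicle as baseline, positive fitting direction.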
# [4] = BSK_BT_Bcell_Proliferation: Viability Assessment in the BioMAP Diversity Plus: BT Assay for B cell Proliferation (AID 2284227); conditions: primary human B cells with PBMC
# Outline: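 SRB-based protein staining (0.1% SRB after 10% TCA fixation, 560 nm) quantifies proliferation in human B cells co-cultured with PBMC, 72 h post-dosing, with signal gain scored relative to DMSO negative control.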
# [5] = read-out: Interleukin 6 (IL6), IL6 (gene 3569); test: BSK_BT_xIL6: BioMAP Diversity Plus: BT Assay for Interleukin 6 (IL6) Biomarker Activity (AID 2284228); conditions: primary human B cells with PBMC
# Outline: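 Human B cell plus PBMC co-culture exposed to test chemical for 24 h; secreted IL-6 quantified by Luminex xMAP bead assay. Activity fitted in the positive direction against DMSO as negative control and baseline.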
# [6] = read-out: Interleukin 17A (IL17A), IL17A (gene 3605); test: BSK_BT_xIL17A: BioMAP Diversity Plus: BT Assay for Interleukin 17A (IL17A) Biomarker Activity (AID 2284229); conditions: primary human B cells with PBMC
# Outline: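 B cells co-cultured with PBMC were exposed to test chemicals, and secreted IL-17A was quantified 24 h after dosing by Luminex xMAP bead immunoassay. Activity was fitted in the gain direction against DMSO as baseline.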
# [7] = read-out: Tumor necrosis factor (Homo sapiens) (UniProt P01375); test: BSK_BT_xTNFa: BioMAP Diversity Plus: BT Assay for Tumor necrosis factor alpha (TNF-alpha) Biomarker Activity (AID 2284230); conditions: primary human B cells with PBMC
# Outline: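 Compounds were added to a B cell plus PBMC co-culture, and after 24 h secreted TNF-alpha was quantified with Luminex xMAP technology, with responses fitted upward from the DMSO control.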
# [8] = read-out: Vascular cell adhesion molecule 1 (VCAM1), VCAM1 (gene 7412); test: BSK_MyoF_VCAM1: BioMAP Diversity Plus: MyoF Assay for Vascular cell adhesion molecule 1 (VCAM1) Biomarker Activity (AID 2284231); conditions: primary human lung fibroblasts
# Outline: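 Primary human lung fibroblasts were dosed with test chemical for 24 h, then cell-surface VCAM-1 was measured by ELISA. Activity was fitted in the positive direction against DMSO as negative control and baseline.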
# [9] = read-out: Collagen I, COL1A1 (gene 1277); test: BSK_MyoF_CollagenI: BioMAP Diversity Plus: MyoF Assay for Collagen I Biomarker Activity (AID 2284238); conditions: primary human lung fibroblasts
# Outline: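 Human lung fibroblasts were exposed to test chemical for 24 h, then Collagen I was quantified by ELISA. Activity was fitted in the increasing direction against DMSO as the negative control and baseline.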
# [10] = read-out: Collagen III, COL3A1 (gene 1281); test: BSK_MyoF_CollagenIII: BioMAP Diversity Plus: MyoF Assay for Collagen III Biomarker Activity (AID 2284239); conditions: primary human lung fibroblasts
# Outline: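 Human lung fibroblasts were dosed with chemicals and, 24 hours later, collagen III was measured by ELISA. Activity was fitted in the positive direction against the DMSO negative-control baseline.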
# [11] = CCTE_Mundy_HCI_hNP1_Casp3_7: CCTE's Caspase-Glo 3/7 Assay in human neuroprogenitor cells for Apoptosis, Mundy Lab (AID 2284240)
# Outline: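 Apoptosis is scored by activated caspase-3/7 luminescence in WA09-derived neural progenitor cells, measured 26.5 h after chemical dosing. Values represent gain of signal relative to DMSO vehicle.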
# [12] = CCTE_Mundy_HCI_hNP1_CellTiter: CCTE's Cell Titer-Glo 2 Assay in human neuroprogenitor cells for Viability, Mundy Lab (AID 2284241; active means hit-call score of the fitted dose curve at least 0.9, where 1 is the maximum)
# Outline: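 Human neural progenitor cells (hNP1, WA09-derived) were plated on poly-L-ornithine/laminin and grown 40 to 44 hours at 37 °C, 5% CO2 before chemical addition. Twenty-four hours later, ATP was measured by CellTiter-Glo luminescence; loss of signal versus DMSO indicates reduced viability.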
# [13] = read-out: Interleukin 17F (IL17F), IL17F (gene 112744); test: BSK_BT_xIL17F: BioMAP Diversity Plus: BT Assay for Interleukin 17F (IL17F) Biomarker Activity (AID 2284243); conditions: primary human B cells with PBMC
# Outline: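 B cell/PBMC co-culture (human primary), 24 h compound exposure; sIL-17F by Luminex xMAP; gain-of-signal fit vs DMSO baseline.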
# [14] = read-out: Actin alpha 1 (ACTA1), ACTA1 (gene 58); test: BSK_MyoF_ACTA1: BioMAP Diversity Plus: MyoF Assay for Actin alpha 1 (ACTA1) Biomarker Activity (AID 2284244); conditions: primary human lung fibroblasts
# Outline: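 alpha-SMA levels read by ELISA against DMSO baseline, 24 h post-dose, in primary human lung fibroblasts. Parallel cultures stained with 0.1% SRB after 10% TCA fixation (560 nm) to flag overt cytotoxicity.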
# [15] = read-out: Interleukin 2 (IL2), IL2 (gene 3558); test: BSK_BT_xIL2: BioMAP Diversity Plus: BT Assay for Interleukin 2 (IL2) Biomarker Activity (AID 2284245); conditions: primary human B cells with PBMC
# Outline: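 Secreted IL-2 was read by Luminex xMAP from B cells co-cultured with PBMC (human primary) 24 h post-dosing; activity was analysed as gain of signal relative to DMSO vehicle.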
# [16] = read-out: Basic fibroblast growth factor (bFGF), FGF2 (gene 2247); test: BSK_MyoF_bFGF: BioMAP Diversity Plus: MyoF Assay for Basic fibroblast growth factor (bFGF) Biomarker Activity (AID 2284246); conditions: primary human lung fibroblasts
# Outline: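 bFGF was measured by ELISA in primary human lung fibroblasts 24 h after chemical addition. Signal was analysed as positive-direction change relative to DMSO baseline.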
# [17] = read-out: Collagen IV, COL4A1 (gene 1282); test: BSK_MyoF_CollagenIV: BioMAP Diversity Plus: MyoF Assay for Collagen IV Biomarker Activity (AID 2284247); conditions: primary human lung fibroblasts
# Outline: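 Collagen IV quantified by ELISA in human lung fibroblast cultures 24 h after chemical treatment, with DMSO as baseline. Parallel SRB staining (0.1% SRB after TCA fixation, 560 nm) flags overt cytotoxicity.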
# [18] = read-out: Monokine induced gamma interferon (MIG), CXCL9 (gene 4283); test: BSK_KF3CT_MIG: BioMAP Diversity Plus: KF3CT Assay for Monokine induced gamma interferon (MIG) Biomarker Activity (AID 2284248); conditions: primary human keratinocytes with fibroblasts
# Outline: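 Human keratinocyte plus foreskin fibroblast primary co-culture dosed with test chemical for 24 h; MIG level measured by ELISA and fitted in the positive direction against DMSO as baseline.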
# [19] = CCTE_Shafer_MEA_dev_mutual_information_norm: CCTE's Neural Network Formation Assay for Mutual Information Normalization, Shafer Lab (AID 2284091)
# Outline: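 Shared information across electrodes, tracked on days 5, 7, 9 and 12 of network development and collapsed as trapezoidal area under the curve. Rat cortical cultures were treated continuously from plating, with treatment renewed at feeds on DIV 5 and 9; DMSO baseline, negative-direction fit.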
# [20] = CCTE_Shafer_MEA_dev_correlation_coefficient_mean: CCTE's Neural Network Formation Assay for Mean Correlation Coefficient, Shafer Lab (AID 2284093)
# Outline: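 Read-out: well-mean correlation coefficient of spike trains between electrode pairs, collapsed over four recording days as trapezoidal area-under-the-curve. Developing rat cortical neuron networks grown on MEAs received test chemical continuously from plating.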
# Sequence of Tumor necrosis factor (Homo sapiens) (P01375 whole entry, looked up): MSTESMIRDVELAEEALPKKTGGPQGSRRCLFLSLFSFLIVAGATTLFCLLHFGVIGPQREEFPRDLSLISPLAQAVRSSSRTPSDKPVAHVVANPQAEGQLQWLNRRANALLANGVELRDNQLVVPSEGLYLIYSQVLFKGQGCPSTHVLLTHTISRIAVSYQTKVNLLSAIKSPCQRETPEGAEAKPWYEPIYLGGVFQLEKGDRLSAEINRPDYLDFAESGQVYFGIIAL
structure (smiles),measurement,setting,value
NC(=O)C(F)(F)C(F)(F)C(F)(F)C(F)(F)C(F)(F)C(F)(F)C(F)(F)F,outcome,[1],inactive
same,outcome,[2],inactive
same,outcome,[3],inactive
same,outcome,[4],inactive
same,outcome,[5],inactive
same,outcome,[6],inactive
same,outcome,[7],inactive
same,outcome,[8],inactive
same,outcome,[9],inactive
same,outcome,[10],inactive
same,outcome,[11],inactive
same,outcome,[12],inactive
same,outcome,[13],inactive
same,outcome,[14],inactive
same,AC50,[15],30 µM (active)
same,outcome,[15],inactive
same,outcome,[16],inactive
same,outcome,[17],inactive
same,outcome,[18],inactive
FC(F)(F)C(F)(F)C(F)(F)C(F)(F)C(F)(F)C(F)(F)C(F)(F)CCI,outcome,[19],inactive
same,outcome,[20],inactive
same,outcome,[2],inactive
same,outcome,[3],inactive
same,outcome,[4],inactive
same,outcome,[5],inactive
same,outcome,[6],inactive
same,outcome,[7],inactive
same,outcome,[8],inactive
same,outcome,[9],inactive
same,outcome,[10],inactive
same,outcome,[13],inactive
same,outcome,[14],inactive
same,outcome,[15],inactive
same,outcome,[16],inactive
same,outcome,[18],inactive
O=C(Cl)C(F)(F)C(F)(F)C(F)(F)C(F)(F)C(F)(F)C(F)(F)C(F)(F)F,AC50,[2],24.7 µM (active)
same,outcome,[2],inactive
same,outcome,[3],inactive
same,outcome,[4],inactive
same,outcome,[5],inactive
same,outcome,[6],inactive
same,outcome,[7],inactive
same,outcome,[8],inactive
same,outcome,[9],inactive
same,outcome,[10],inactive
same,outcome,[13],inactive
same,outcome,[14],inactive
same,outcome,[15],inactive
same,outcome,[16],inactive
same,outcome,[18],inactive
